Experimental data published in PubChem BioAssay (Tox21).
Results filed as inconclusive are left out. A number with no mark means an inactive call. Activity calls are given as the source filed them. The call rests on the fitted dose curve; in most records, active means well fitted cell-killing curve with a large enough effect in the repeat runs; inconclusive means weak or mixed curves, or effect the other way; inactive means flat fitted curve, though single readings scatter.

Test: Human pregnane X receptor (PXR) small molecule agonists, qHTS cell viability counter screen (AID 1346977); further: nearly all actives have a fitted effect of over 50% in size
Conditions: PXR-Luc HepG2 viability, CellTiter-Fluor, 24 h; series mostly up to 92.4 µM; activity change, negative = cytotoxicity: at the top concentration
Source text: U.S. Tox21 Program National Center for Advancing Translational Sciences [NCATS] NIH Chemical Genomics Center [NCGC] U.S. Environmental Protection Agency [EPA] National Institutes of Environmental Health Sciences [NIEHS] National Toxicology Program [NTP] U.S. Food and Drug Administration [FDA] Tox21 Assay Overview: The human pregnane X receptor (hPXR) regulates the expression of several drug metabolizing enzymes and induction of these proteins is a major mechanism for developing drug resistance in cancer. One such key enzyme catalyzing the drug metabolism is cytochrome P450 3A4 (CYP3A4). Changes in CYP3A4 expression affect drug metabolism, thereby reducing the therapeutic efficacy and altering toxicological response to a drug and which finally causes adverse drug interaction. To screen Tox21 libraries for compounds that activate hPXR-mediated CYP3A4 gene expression, PXR-Luc HepG2 cells were used. Also cytotoxicity of the compounds was tested in parallel by measuring the cell viability using CellTiter-Fluor assay system in the same wells.
Tox21 Assay Protocol Summary: PXR-Luc HepG2 cells were dispensed at 2,000 per well in 5uL of assay medium containing 5% charcoal-stripped FBS into white solid bottom 1536-well plates (Corning Life Sciences, Corning, NY) using a Multidrop Combi (Thermo Scientific, Waltham, MA) dispenser. The assay plates were incubated at 37 C and 5% CO2 for 5hr, and then 23nL of compounds dissolved in DMSO and positive control were transferred using a Pintool station (Wako, San Diego, CA). The assay plates were incubated at 37C and 5% CO2 for 24hr. For cytotoxicity read, after 23hr incubation at 37C, 1uL CellTiter-Fluor reagent (Promega Corporation, Madison, WI) was added to each well of the assay plates using Flying Reagent Dispenser (FRD, Aurora Discovery, San Diego, CA). After 1hr incubation at 37C and 5% CO2, the fluorescence signal was quantified using a ViewLux plate reader (PerkinElmer, Shelton, CT).
On the % scale 0 is the no-effect control and ±100 the full control effect; potency means the concentration at half of the fitted maximal effect.

Row | Compound | Potency | activity change, negative = cytotoxicity
1 | OCCN1CCN(CCCN2c3ccccc3Sc3ccc(Cl)cc32)CC1 | 29.8 µM (active) | –
2 | CCC(OCCCOC)OC(C)=O (stereo not given) | – | 1.39%
3 | c1ccc2sc(SN(C3CCCCC3)C3CCCCC3)nc2c1 | – | 10.2%
4 | CC1(C)S[C@@H]2[C@H](NC(=O)C(c3ccccc3)S(=O)(=O)O)C(=O)N2[C@H]1C(=O)O (stereo not given in full) | – | -0.281% [at 42.5 µM]
5 | O=C1C(=O)c2ccccc2C(O)=C1C1CCC(c2ccc(Cl)cc2)CC1 (stereo not given) | 11.9 µM (active) | –
6 | CCOC(=O)c1ccc(O)c(O)c1 | – | 2.21% [at 42.5 µM]
7 | Oc1c(I)cc(I)c2cccnc12 | – | 0.573% [at 42.5 µM]
8 | Clc1cc(Cl)nc(Cl)n1 | – | 3.67%
9 | O=C(O)CCCCCCCCCCCBr | – | 0.277%
10 | C[C@@H](O)[C@H]1C(=O)N2C(C(=O)O)=C([C@H]3CCCO3)S[C@H]12 | – | 1.47% [at 42.5 µM]
11 | O=C(O)CCc1nc(-c2ccccc2)c(-c2ccccc2)o1 | – | 14% [at 42.5 µM]
12 | C[C@H]1C[C@H](O)c2ccsc2S1(=O)=O | – | 17.3% [at 42.5 µM]
13 | C[C@]12CC[C@@H]3c4ccc(O)cc4CC[C@H]3[C@@H]1CC[C@@H]2OC(=O)CCC1CCCC1 | – | -11.2% [at 42.5 µM]
14 | CN1C(=O)OC(C)(C)C1=O | – | -0.141%
15 | Cc1cc2c(OCC(CNC(C)(C)C)OC(=O)c3ccccc3)cccc2[nH]1 (stereo not given) | – | -3.41% [at 42.5 µM]
16 | C=CC(C)(CCC=C(C)C)OC(=O)CC(C)C (stereo not given) | – | -3%
17 | CCC1(CO)COCOC1 | – | -0.201%
18 | Nc1cccc2c1CN(C1CCC(=O)NC1=O)C2=O (stereo not given) | – | 2.09% [at 42.5 µM]
19 | Cc1ccc(C(C)(C)O)cc1 | – | 1.39%
20 | CC(C)C(O)(c1ccc(OC(F)(F)F)cc1)c1cncnc1 (stereo not given) | – | -0.224%

Row | Compound | Potency | activity change, negative = cytotoxicity
21 | C/C=C(/C(=C/C)c1ccc(O)cc1)c1ccc(O)cc1 | – | -4.05% [at 42.5 µM]
22 | C[C@H]1c2cccc(O)c2C(O)=C2C(=O)[C@]3(O)C(O)=C(C(N)=O)C(=O)[C@@H](N(C)C)[C@@H]3[C@@H](O)[C@@H]21 | – | 15% [at 42.5 µM]
23 | Cc1ccc(OC(=O)c2ccccc2O)cc1 | – | 2.99%
24 | O=C1NCCN1CCO | – | 2.91%
25 | Cc1cc(=O)c2c(O)c3c(O)cc(=O)c4c3c3c(cc(O)c1c23)C(C)(C)C=4O | 0.73 µM (active) | –
26 | CC(C)c1nc(CN(C)C(=O)N[C@H](C(=O)N[C@@H](Cc2ccccc2)C[C@H](O)[C@H](Cc2ccccc2)NC(=O)OCc2cncs2)C(C)C)cs1 | 9.44 µM (active) | –
27 | CC(C)COCC(CN(Cc1ccccc1)c1ccccc1)N1CCCC1 (stereo not given) | 29.8 µM (active) | –
28 | Cc1ccc2c(Br)cc(Br)c(O)c2n1 | – | -4.7% [at 42.5 µM]
29 | O=C(/C=C/c1ccccc1)OCCc1ccccc1 | – | 2.43%
30 | CCCCC(CC)CN (stereo not given) | – | 2.07%
31 | c1csc(SSc2cccs2)c1 | 27.3 µM (active) | –
32 | Cc1cc(C)c(N)cc1C | – | 5.98%
33 | CC(CN(C)C)C(C)(O)Cc1ccc(Cl)cc1 (stereo not given) | – | -5.25% [at 42.5 µM]
34 | CC(=O)Oc1ccc([N+](=O)[O-])cc1CCl | 48.6 µM (active) | –
35 | CCc1ccccc1 | – | -6.72%
36 | Nc1ccc(N=Nc2ccccc2)c(N)c1 | 33.6 µM (active) | –
37 | O=C1Cc2ccccc2N1c1c(Cl)cccc1Cl | – | -21%
38 | NCCNCCO | – | 5.25%
39 | CC(CCC(=O)O)C(=O)O (stereo not given) | – | -5.69%
40 | CCCCCCCCN | – | -4.43%
